{"source": "PubChem BioAssay (NCI)", "note": "The panel holds about 79,000 compounds, 15% with a hit somewhere; the sample as a whole holds those more often. Active and inactive are the calls of the source. Rule as the data show it: active = growth inhibition above about 70%; inactive = the rest. Residues, ends and D or L forms follow the SMILES beside them. *: point of attachment. Fmoc = O=C(OCC1c2ccccc2-c2ccccc21)*; Boc = CC(C)(C)OC(=O)*"}
{"experiment": "NCI Yeast Anticancer Drug Screen. Data for the mec2-1 strain (AID 157)", "settings": "S. cerevisiae mec2-1 strain, at 33.0 µM, active compounds read high", "procedure,_shortened": "(§1)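 Each compound was tested on mec2-1 yeast, a strain altered in DNA damage repair or cell cycle control. Growth inhibition is reported relative to vehicle.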"}
{"smiles": "CC(C)C(=O)CC(Sc1ccc(N)cc1)c1ccccc1", "note": "(configuration not stated)", "growth inhibition": "27% (inactive)"}
{"smiles": "CC(C)OP(=O)(OC(C)C)/C(Cl)=N/Nc1ccc([N+](=O)[O-])cc1", "growth inhibition": "81% (active)"}
{"smiles": "O=[N+]([O-])c1cc(Cl)ccc1S(=O)(=O)c1ccc(Cl)cc1[N+](=O)[O-]", "growth inhibition": "89% (active)"}
{"smiles": "CCCCCCNCCCNc1c2cc(OC)ccc2nc2cccc([N+](=O)[O-])c12", "growth inhibition": "94% (active)"}
{"smiles": "N#CCC(=O)N/N=C(\\c1ccccc1)C(c1ccccc1)C1(O)C(=O)Nc2c(Cl)ccc(Cl)c21", "note": "(configuration not stated)", "growth inhibition": "6% (inactive)"}
{"smiles": "CN(C)CCNCCCNc1c2ccccc2nc2cccc([N+](=O)[O-])c12", "growth inhibition": "91% (active)"}
{"smiles": "CCC[CH2][Ge]([CH2]CCC)([CH2]CCC)[O]C(=O)C(O)c1ccccc1", "note": "(configuration not stated)", "growth inhibition": "69% (inactive)"}
{"smiles": "COc1ccc(-c2cc(-c3cc(C)cc(Cl)c3O)nc3[nH]c(=S)[nH]c(=S)c23)cc1", "growth inhibition": "2% (inactive)"}
{"smiles": "O=[N+]([O-])c1ccc(/C=C\\c2ccc3c(c2)OCO3)c([N+](=O)[O-])c1", "growth inhibition": "20% (inactive)"}
{"smiles": "O=C1c2ccccc2N2OC3(N4CCCC4)CCCCC3C12c1ccccc1", "note": "(configuration not stated)", "growth inhibition": "-1% (inactive)"}
{"smiles": "CC(C)OC(=O)NNc1cc(Cl)ccc1Cl", "growth inhibition": "33% (inactive)"}
{"smiles": "Cc1oc2ccccc2c(=O)c1Cn1nnc2ccccc21", "growth inhibition": "1% (inactive)"}
{"smiles": "CC1(C)OC(=O)C(=Cc2ccc([N+](=O)[O-])s2)C(=O)O1", "growth inhibition": "12% (inactive)"}
{"smiles": "CCN(CC)CCCNc1ccc([N+](=O)[O-])c2nc3ccc(OC)cc3c(NCCCN(CC)CC)c12", "growth inhibition": "1% (inactive)"}
{"smiles": "COc1cccc(/C=C2\\S/C(=N/Nc3nc(-c4ccc([N+](=O)[O-])cc4)cs3)NC2=O)c1O", "growth inhibition": "79% (active)"}
{"smiles": "OC(Cc1cccc2ccccc12)CN1CCC(c2ccccc2)CC1", "note": "(configuration not stated)", "growth inhibition": "86% (active)"}
{"smiles": "C1=CCN([B-](c2ccccc2)[C+]2CCCCC2)C=C1", "growth inhibition": "76% (active)"}
{"smiles": "O=[N+]([O-])c1cc[n+]([O-])c(Cl)c1", "growth inhibition": "100% (active)"}
{"smiles": "CCCNC(=O)OCc1c(COC(=O)NCCC)c(-c2ccc(Cl)c(Cl)c2)n2c1CCC2", "growth inhibition": "-12% (inactive)"}
{"smiles": "CC1(C)CC(=O)C(C(=O)Nc2cccs2)=C(O)C1", "growth inhibition": "78% (active)"}
{"smiles": "O=C(NO)c1coc2ccccc2c1=O", "growth inhibition": "-4% (inactive)"}
{"smiles": "COc1ccc(C(C)c2cc3c(cc2OCC(C)=O)OCO3)cc1", "note": "(configuration not stated)", "growth inhibition": "-4% (inactive)"}
{"smiles": "CCS(=O)(=O)Nc1ccc(Nc2c3ccccc3nc3ccccc23)c(OC)c1", "growth inhibition": "69% (inactive)"}
{"smiles": "O=S(=O)(c1ccccc1)N1CN2CN(C1)CN(S(=O)(=O)c1ccccc1)C2", "growth inhibition": "0% (inactive)"}
{"smiles": "CC1=NN(C(=O)c2ccccc2O)C(=O)/C1=C/c1ccco1", "growth inhibition": "91% (active)"}
{"smiles": "O=C1C=C(Br)C(=O)c2ccccc21", "growth inhibition": "99% (active)"}
{"smiles": "C[N+](C)([O-])CCCNc1c2ccccc2nc2cccc([N+](=O)[O-])c12", "growth inhibition": "97% (active)"}
{"smiles": "Cc1cccc2c(NCCCN(C)C)c3c([N+](=O)[O-])ccc(C)c3nc12", "growth inhibition": "98% (active)"}
{"smiles": "OC1(c2ccccc2)C2CC=CC2C1(c1ccccc1)c1ccccc1", "note": "(configuration not stated)", "growth inhibition": "18% (inactive)"}
{"smiles": "C[n+]1c(-c2ccc(/C=N/NC(=O)c3ccc(C(=O)N/N=C/c4ccc(-c5cn6ccccc6[n+]5C)cc4)cc3)cc2)cn2ccccc21", "growth inhibition": "41% (inactive)"}
{"smiles": "CCN(CC)CCC(=O)Nc1ccc2sc3ccccc3c(=O)c2n1", "growth inhibition": "24% (inactive)"}
{"smiles": "O=[N+]([O-])c1ccc2nc(=S)[nH]n2c1", "growth inhibition": "0% (inactive)"}
{"smiles": "O=C(c1ccccc1)[C@H]1Nc2ccc(Cl)cc2[C@H]2OCCC[C@@H]12", "growth inhibition": "-6% (inactive)"}
{"smiles": "COc1cc([N+](=O)[O-])c2ncccc2c1Br", "growth inhibition": "-1% (inactive)"}
{"smiles": "O=S(=O)(c1cccc(C(F)(F)F)c1)N1c2ccccc2-n2cccc2C1c1cccnc1", "note": "(configuration not stated)", "growth inhibition": "92% (active)"}
{"smiles": "CC(C)(C)OC(=O)NCCCCC(NC(=O)C(Cc1c[nH]c2ccccc12)NC(=O)OCC1c2ccccc2-c2ccccc21)C(=O)O", "note": "(configuration not stated) (Fmoc-Trp-Lys(Boc)-OH; configuration not given here)", "growth inhibition": "9% (inactive)"}
{"experiment": "NCI Yeast Anticancer Drug Screen. Data for the mec2-1 strain (AID 157)", "settings": "S. cerevisiae mec2-1 strain, at 50.0 µM (retest, dose inferred, filed as 5.0), active compounds read high", "procedure,_shortened": "as §1"}
{"smiles": "CC(C)C(=O)CC(Sc1ccc(N)cc1)c1ccccc1", "note": "(configuration not stated)", "growth inhibition": "88% (active)"}
{"smiles": "CC(C)OP(=O)(OC(C)C)/C(Cl)=N/Nc1ccc([N+](=O)[O-])cc1", "growth inhibition": "80% (active)"}
{"smiles": "O=[N+]([O-])c1cc(Cl)ccc1S(=O)(=O)c1ccc(Cl)cc1[N+](=O)[O-]", "growth inhibition": "93% (active)"}
{"smiles": "CCCCCCNCCCNc1c2cc(OC)ccc2nc2cccc([N+](=O)[O-])c12", "growth inhibition": "98% (active)"}
{"smiles": "N#CCC(=O)N/N=C(\\c1ccccc1)C(c1ccccc1)C1(O)C(=O)Nc2c(Cl)ccc(Cl)c21", "note": "(configuration not stated)", "growth inhibition": "36% (inactive)"}
{"smiles": "CN(C)CCNCCCNc1c2ccccc2nc2cccc([N+](=O)[O-])c12", "growth inhibition": "98% (active)"}
{"smiles": "CCC[CH2][Ge]([CH2]CCC)([CH2]CCC)[O]C(=O)C(O)c1ccccc1", "note": "(configuration not stated)", "growth inhibition": "50% (inactive)"}
{"smiles": "COc1ccc(-c2cc(-c3cc(C)cc(Cl)c3O)nc3[nH]c(=S)[nH]c(=S)c23)cc1", "growth inhibition": "62% (inactive)"}
{"smiles": "O=[N+]([O-])c1ccc(/C=C\\c2ccc3c(c2)OCO3)c([N+](=O)[O-])c1", "growth inhibition": "97% (active)"}
{"smiles": "O=C1c2ccccc2N2OC3(N4CCCC4)CCCCC3C12c1ccccc1", "note": "(configuration not stated)", "growth inhibition": "23% (inactive)"}
{"smiles": "CC(C)OC(=O)NNc1cc(Cl)ccc1Cl", "growth inhibition": "20% (inactive)"}
{"smiles": "Cc1oc2ccccc2c(=O)c1Cn1nnc2ccccc21", "growth inhibition": "5% (inactive)"}
{"smiles": "CC1(C)OC(=O)C(=Cc2ccc([N+](=O)[O-])s2)C(=O)O1", "growth inhibition": "99% (active)"}
{"smiles": "CCN(CC)CCCNc1ccc([N+](=O)[O-])c2nc3ccc(OC)cc3c(NCCCN(CC)CC)c12", "growth inhibition": "26% (inactive)"}
{"smiles": "COc1cccc(/C=C2\\S/C(=N/Nc3nc(-c4ccc([N+](=O)[O-])cc4)cs3)NC2=O)c1O", "growth inhibition": "52% (inactive)"}
{"smiles": "OC(Cc1cccc2ccccc12)CN1CCC(c2ccccc2)CC1", "note": "(configuration not stated)", "growth inhibition": "57% (inactive)"}
{"smiles": "C1=CCN([B-](c2ccccc2)[C+]2CCCCC2)C=C1", "growth inhibition": "96% (active)"}
{"smiles": "O=[N+]([O-])c1cc[n+]([O-])c(Cl)c1", "growth inhibition": "99% (active)"}
{"smiles": "CCCNC(=O)OCc1c(COC(=O)NCCC)c(-c2ccc(Cl)c(Cl)c2)n2c1CCC2", "growth inhibition": "25% (inactive)"}
{"smiles": "CC1(C)CC(=O)C(C(=O)Nc2cccs2)=C(O)C1", "growth inhibition": "49% (inactive)"}
{"smiles": "O=C(NO)c1coc2ccccc2c1=O", "growth inhibition": "10% (inactive)"}
{"smiles": "COc1ccc(C(C)c2cc3c(cc2OCC(C)=O)OCO3)cc1", "note": "(configuration not stated)", "growth inhibition": "7% (inactive)"}
{"smiles": "CCS(=O)(=O)Nc1ccc(Nc2c3ccccc3nc3ccccc23)c(OC)c1", "growth inhibition": "96% (active)"}
{"smiles": "O=S(=O)(c1ccccc1)N1CN2CN(C1)CN(S(=O)(=O)c1ccccc1)C2", "growth inhibition": "79% (active)"}
{"smiles": "CC1=NN(C(=O)c2ccccc2O)C(=O)/C1=C/c1ccco1", "growth inhibition": "93% (active)"}
{"smiles": "O=C1C=C(Br)C(=O)c2ccccc21", "growth inhibition": "99% (active)"}
{"smiles": "C[N+](C)([O-])CCCNc1c2ccccc2nc2cccc([N+](=O)[O-])c12", "growth inhibition": "95% (active)"}
{"smiles": "Cc1cccc2c(NCCCN(C)C)c3c([N+](=O)[O-])ccc(C)c3nc12", "growth inhibition": "11% (inactive)"}
{"smiles": "OC1(c2ccccc2)C2CC=CC2C1(c1ccccc1)c1ccccc1", "note": "(configuration not stated)", "growth inhibition": "-10% (inactive)"}
{"smiles": "C[n+]1c(-c2ccc(/C=N/NC(=O)c3ccc(C(=O)N/N=C/c4ccc(-c5cn6ccccc6[n+]5C)cc4)cc3)cc2)cn2ccccc21", "growth inhibition": "63% (inactive)"}
{"smiles": "CCN(CC)CCC(=O)Nc1ccc2sc3ccccc3c(=O)c2n1", "growth inhibition": "-1% (inactive)"}
{"smiles": "O=[N+]([O-])c1ccc2nc(=S)[nH]n2c1", "growth inhibition": "-7% (inactive)"}
{"smiles": "O=C(c1ccccc1)[C@H]1Nc2ccc(Cl)cc2[C@H]2OCCC[C@@H]12", "growth inhibition": "49% (inactive)"}
{"smiles": "COc1cc([N+](=O)[O-])c2ncccc2c1Br", "growth inhibition": "16% (inactive)"}
{"smiles": "O=S(=O)(c1cccc(C(F)(F)F)c1)N1c2ccccc2-n2cccc2C1c1cccnc1", "note": "(configuration not stated)", "growth inhibition": "97% (active)"}
{"smiles": "CC(C)(C)OC(=O)NCCCCC(NC(=O)C(Cc1c[nH]c2ccccc12)NC(=O)OCC1c2ccccc2-c2ccccc21)C(=O)O", "note": "(configuration not stated) (Fmoc-Trp-Lys(Boc)-OH; configuration not given here)", "growth inhibition": "36% (inactive)"}
